High-throughput results: PubChem BioAssay, Broad Institute
The full list was thinned out, with hits kept by preference.
DENV2 CPE: inhibitors of DENV2 cytopathic effect, primary screen, cell-based, plate reader, single concentration; CPE inhibition, % at 9.99 µM; DENV2-infected cells, cytopathic effect rescue; AID 651640, 2012; 350,000 compounds, 1.7% hits; in the data active means CPE inhibition above about 20%, passing the limit was not always enough; inconclusive means no clear call, values can overlap the other calls; tested in BHK-21 cells;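 further: 0% = median of neutral control wells and 100% = median of positive control wells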
Glyco luc inh: increase of ERlucT glycosylation luciferase signal, primary screen, N-linked glycosylation inhibitor project, D54 ERlucT cells, luminescence, set 2. reporter increase, % at 12.5 µM. D54 ERlucT glycosylation luciferase reporter, 24 h; percent of 100 nM tunicamycin response. 360,000 compounds, 0.23% hits;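 active means mean luciferase reporter signal, scaled so untreated is 0 and the glycosylation-blocking control 100, at or above a set limit in every replicate; inconclusive means mean reaches the limit but not every replicate does; inactive means mean below the limit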;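 further: luciferase carries N-glycosylation sites so blocking glycosylation raises the light; 0% = median of neutral control wells and 100% = median of 100 nM tunicamycin wells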
Rtt109 HAT inh: inhibitors of C. albicans Rtt109/Vps75 HAT, primary screen, biochemical, ThioGlo CoA-SH fluorescence, plate reader; purified Rtt109/Vps75, 4 h; 330,000 compounds, 0.16% hits; Histone acetyltransferase RTT109 (Candida albicans (strain SC5314 / ATCC MYA-2876)), …; inhibition, % at 34.9 µM; AID 540336, 2011;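 active means inhibition of at least 50% in every replicate; inconclusive means best replicate reaches 50% inhibition but some replicates fall short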
Target sequence (Q5AAJ8 whole entry, looked up): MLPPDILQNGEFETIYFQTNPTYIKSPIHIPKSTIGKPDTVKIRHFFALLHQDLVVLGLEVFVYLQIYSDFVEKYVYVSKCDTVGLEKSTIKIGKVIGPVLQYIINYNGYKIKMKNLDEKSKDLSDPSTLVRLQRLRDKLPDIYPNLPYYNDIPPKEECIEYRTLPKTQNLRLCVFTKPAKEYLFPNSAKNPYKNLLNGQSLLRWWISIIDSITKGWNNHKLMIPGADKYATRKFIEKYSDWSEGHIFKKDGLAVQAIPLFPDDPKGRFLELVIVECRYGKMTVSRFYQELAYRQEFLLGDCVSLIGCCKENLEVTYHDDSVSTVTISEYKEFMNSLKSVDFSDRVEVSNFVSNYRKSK
PglD DTNB: C. jejuni PglD acetyltransferase inhibitors, primary screen, biochemical, DTNB colorimetric, single point; UDP-N-acetylbacillosamine N-acetyltransferase PglD (Campylobacter jejuni); purified PglD enzyme, DTNB colorimetric CoA detection; inhibition, % at 12.5 µM; 360,000 compounds, 0.098% hits; in the data active means inhibition above about 16%, passing the limit was not always enough; inconclusive means no clear call, values can overlap the other calls
Numbers without * were called inactive; ! = not confirmed by another sample.

Results for COCC#Cc1ccc([C@H]2[C@@H](CO)N3CCCCN(Cc4cccnc4)C[C@@H]23)cc1 ?
DENV2 CPE: 57*; PglD DTNB: 3

Results for O=C(C1CCCN(S(=O)(=O)c2ccccc2)C1)N1CCN(c2ncccn2)CC1 (stereo not drawn) ?
Glyco luc inh: 0; Rtt109 HAT inh: 29; PglD DTNB: 0

Results for C[C@H](CO)N1C[C@H](C)[C@@H](CN(C)Cc2ccccc2)Oc2c(NS(=O)(=O)c3cn(C)cn3)cccc2C1=O ?
DENV2 CPE: 30*!; Glyco luc inh: 0; Rtt109 HAT inh: 10; PglD DTNB: 2

Results for CCCNC(=O)N1CC2(CCN(CC3CC3)CC2)c2c([nH]c3cc(OC)ccc23)[C@@H]1CO ?
DENV2 CPE: 24*

What do the screens show for `CCCNC(=O)N1[C@H](CO)[C@H](c2ccccc2-c2ccc(F)cc2)[C@@H]1C#N`?
DENV2 CPE: -1

Results for CC(C)(C)NC(=O)COc1coc(CN2CCN(Cc3ccccc3)CC2)cc1=O ?
DENV2 CPE: 57*; Glyco luc inh: 0; Rtt109 HAT inh: 2; PglD DTNB: 1

Results for CC(C)(C)NC(=O)C(c1ccncc1)n1c(=O)c(-c2ccco2)nc2ccccc21 (stereo not drawn) ?
DENV2 CPE: 31*

Results for Cc1noc(C)c1S(=O)(=O)Nc1ccc2c(c1)C(=O)N([C@H](C)CO)C[C@H](C)[C@H](CN(C)Cc1ccc(C(=O)O)cc1)OCCCC[C@H](C)O2 ?
DENV2 CPE: -3; PglD DTNB: 10

Results for C[C@@H]1CN([C@@H](C)CO)C(=O)c2cccc(NC(=O)C3CCCCC3)c2O[C@H]1CN(C)Cc1ccc2c(c1)OCO2 ?
DENV2 CPE: 21*; PglD DTNB: -1

What do the screens show for `Cc1cccc(NC(=S)N(CCCN2CCOCC2)Cc2cn(C)c3ccccc23)c1`?
Glyco luc inh: -3; Rtt109 HAT inh: -3; PglD DTNB: 2

What do the screens show for `O=C(CCN1CCCCC1)NCC[C@H]1CC[C@@H](NS(=O)(=O)c2cccc(Cl)c2)[C@H](CO)O1`?
DENV2 CPE: 5; PglD DTNB: 3

What do the screens show for `COc1ccc2c3c(n(C)c2c1)[C@@H](CO)N(C(=O)C1CC1)CC31CCN(C(=O)c2ccncc2)CC1`?
DENV2 CPE: 13

How did C[C@@H]1CN([C@H](C)CO)C(=O)c2cc(NS(=O)(=O)c3ccc(Cl)cc3)ccc2O[C@@H](C)CCCCO[C@H]1CN(C)S(=O)(=O)c1ccc(Cl)cc1 do in these assays?
DENV2 CPE: 54*; PglD DTNB: 1

How did CC=Cc1ccc2n(c1=O)C[C@H]1[C@H](CO)[C@@H](C(=O)NCCOC)[C@@H]2N1Cc1nccs1 (mixture of isomers) do in these assays?
DENV2 CPE: 5; PglD DTNB: 9

What do the screens show for `N#C/C(=C\Nc1ccc2cn[nH]c2c1)c1nc(-c2ccc(Cl)cc2)cs1`?
DENV2 CPE: -2; Glyco luc inh: -8; Rtt109 HAT inh: 3

How did CC1CCCC(NC(=O)COC(=O)c2cc3ccccc3oc2=O)C1C (stereo not drawn) do in these assays?
DENV2 CPE: 7; Glyco luc inh: 4; Rtt109 HAT inh: -4; PglD DTNB: 0

Results for COc1ccc(C[C@H]2CCn3cc(nn3)COC[C@@H](C(C)C)NC2=O)cc1 ?
DENV2 CPE: 1

Results for COCC#Cc1ccc([C@H]2[C@H]3CN(S(=O)(=O)c4ccc(OC)cc4)CCCCN3[C@H]2CO)cc1 ?
DENV2 CPE: 45*; PglD DTNB: 0

How did C[C@@H]1CN([C@@H](C)CO)C(=O)c2cc(NC(=O)Nc3ccc(C(F)(F)F)cc3)ccc2O[C@@H](C)CCCCO[C@@H]1CN(C)S(=O)(=O)c1ccc(Cl)cc1 do in these assays?
DENV2 CPE: -2; PglD DTNB: 3

What do the screens show for `CCCC#Cc1ccc2c(c1)O[C@H](CN(C)C(=O)COC)[C@H](C)CN([C@H](C)CO)S2(=O)=O`?
DENV2 CPE: -12; PglD DTNB: 4

What do the screens show for `CCN1[C@@H]2Cn3c(ccc(-c4ccc(F)cc4)c3=O)[C@H]1[C@@H](C(=O)Nc1ccccc1)[C@@H]2CO`?
DENV2 CPE: 1

How did C[C@H](CO)N1C[C@H](C)[C@H](CN(C)C(=O)Nc2ccc(F)cc2)OCCCC[C@H](C)Oc2ccc(NC(=O)c3ccccc3)cc2C1=O do in these assays?
DENV2 CPE: 84*; PglD DTNB: 14

Results for COc1ccc(NC(=O)N(C)C[C@@H]2Oc3ccc(NC(=O)CCC(F)(F)F)cc3CC(=O)N([C@H](C)CO)C[C@@H]2C)cc1 ?
DENV2 CPE: 14; PglD DTNB: 2

Results for CCCC#Cc1ccc2c(c1)O[C@H](CN(C)C(=O)C1CCC1)[C@H](C)CN([C@H](C)CO)S2(=O)=O ?
DENV2 CPE: 36*; PglD DTNB: -5

Results for O=C(CNc1cccc2ccccc12)N/N=C/C(Br)=C/c1ccccc1 ?
Glyco luc inh: 31*; Rtt109 HAT inh: 1; PglD DTNB: -1

What do the screens show for `O=C(CCn1c(=O)c2ccccc2n(Cc2cccc([N+](=O)[O-])c2)c1=O)N1CCc2ccccc2C1`?
Glyco luc inh: 1; Rtt109 HAT inh: 59*; PglD DTNB: 4

How did CCCCC1=CC2=CC(=O)C(C)(OC(=O)CC)C(=O)C2=CN1CCc1c[nH]c2ccccc12 (stereo not drawn) do in these assays?
DENV2 CPE: 20*; Glyco luc inh: 0; Rtt109 HAT inh: -11; PglD DTNB: -2

How did CCCCOCCCNC(=O)C[C@@H]1C[C@@]2(C(=O)OC)CC(C)(C)CC=C2N(Cc2ccc3c(c2)OCO3)C1=O do in these assays?
DENV2 CPE: 28*

How did CC1=C(C(=O)N(C(C)C)C(C)C)CC(CC(=O)NC2CCCCC2)C(=O)N1CCCN1CCCC1=O (stereo not drawn) do in these assays?
DENV2 CPE: 3; Glyco luc inh: 1; PglD DTNB: 1

What do the screens show for `Cc1ccc(S(=O)(=O)Nc2ccc3c(c2)C(=O)N([C@@H](C)CO)C[C@@H](C)[C@H](CN(C)C(=O)CCC(F)(F)F)OCCCC[C@H](C)O3)cc1`?
DENV2 CPE: 7; PglD DTNB: -4

Results for O=C(N[C@@H]1CC[C@@H](CCn2cc(C3(O)CCCC3)nn2)O[C@H]1CO)C1CCCC1 ?
DENV2 CPE: 21*; PglD DTNB: -1

How did C[C@@H]1CN([C@@H](C)CO)C(=O)Cc2cc(NC(=O)CCCCCC(=O)Nc3ccccc3N)ccc2O[C@@H]1CN(C)Cc1ccc2c(c1)OCO2 do in these assays?
DENV2 CPE: 60*; PglD DTNB: 2

What do the screens show for `CC(=O)N(C)C[C@H]1[C@H](c2ccc(-c3ccccc3F)cc2)[C@@H](CO)N1C(C)=O`?
DENV2 CPE: 32*; PglD DTNB: 1

What do the screens show for `CC(C)CN=c1cc(-c2ccccc2)oc2ccc(Cl)cc12`?
Glyco luc inh: 16; Rtt109 HAT inh: -2
